Assay results: PubChem BioAssay (NCATS)
Records with an inconclusive call do not appear. The source made the active and inactive calls. Calls come from the whole dose curve; as a rule, active = well fitted curve in the direction sought with a large enough effect; inconclusive = small, poorly fitted or top-dose-only effect, or another doubt; inactive = no such curve, though single readings can be large; an effect the other way counts as inactive or inconclusive.

Legend:
[1] = test system: CRL-7250; assay: Cytotoxic Profiling of Annotated Libraries Using Quantitative High-Throughput Screening (AID 1296008); conditions: Five cell lines viability, CellTiter-Glo ATP luminescence, 48-72 h; max response: active compounds read low; note: nearly all actives have a fitted effect of over 60% in size; for max response: % is set by controls: 0 for no effect and ±100 for the full control effect
In short: (§1)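 Compounds were pin-transferred onto cells and incubated 48 or 72 hr at 37 degree Celsius, 95% humidity. CellTiter-Glo was added, plates sat 10 min at room temperature, then ATP-coupled luminescence was imaged as the viability read-out.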

[2] = test system: HaCat; assay: as above; conditions: Five cell lines viability, CellTiter-Glo ATP luminescence, 48-72 h; max response: active compounds read low
In short: as §1

[3] = test system: KB-3-1; assay: as above; conditions: Five cell lines viability, CellTiter-Glo ATP luminescence, 48-72 h; max response: active compounds read low
In short: as §1

[4] = test system: NIH3T3; assay: as above; conditions: Five cell lines viability, CellTiter-Glo ATP luminescence, 48-72 h; max response: active compounds read low
In short: as §1

[5] = test system: HACAT; assay: qHTS assay to identify novel small-molecules to repurpose for Merkel cell carcinoma treatment (AID 1296009); conditions: MCC and control cell lines, CellTiter-Glo viability, 72 h; at 44.8 µM (top of the series) unless noted; note: nearly all actives have a fitted effect of over 60% in size
In short: (§2)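 qHTS format: cells treated with library compounds in DMSO across 8 (NPC) or 11 (MIPE) concentrations. Readout after 72 hr at 37 degree celsius was CellTiter-Glo luminescence.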

[6] = test system: NIH3T3; assay: as above; conditions: MCC and control cell lines, CellTiter-Glo viability, 72 h; series mostly up to 44.8 µM
In short: as §2

[7] = test system: C33A; assay: Primary qHTS to identify gynecologic anti-cancer compounds using libraries of approved drugs and bioactive compounds (AID 1345084); conditions: Gynecologic cancer cell panel viability, ATPlite luminescence, 48 h; series mostly up to 57.5 µM; note: % is set by controls: 0 for no effect and ±100 for the full control effect; nearly all actives have a fitted effect of over 55% in size
In short: (§3)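 Cell viability after 48 h drug treatment, ATPlite luminescence readout; five doses.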

[8] = test system: CAOV3; assay: as above; conditions: Gynecologic cancer cell panel viability, ATPlite luminescence, 48 h; series mostly up to 57.5 µM
In short: as §3

[9] = test system: CASKI; assay: as above; conditions: Gynecologic cancer cell panel viability, ATPlite luminescence, 48 h; series mostly up to 57.5 µM
In short: as §3

[10] = test system: Es-2; assay: as above; conditions: Gynecologic cancer cell panel viability, ATPlite luminescence, 48 h; series mostly up to 57.5 µM
In short: as §3

[11] = test system: HeLa; assay: as above; conditions: Gynecologic cancer cell panel viability, ATPlite luminescence, 48 h; series mostly up to 57.5 µM
In short: as §3

[12] = test system: Hek293T; assay: as above; conditions: Gynecologic cancer cell panel viability, ATPlite luminescence, 48 h, control line for the selectivity index; series mostly up to 57.5 µM
In short: as §3

[13] = test system: JEG-3; assay: as above; conditions: Gynecologic cancer cell panel viability, ATPlite luminescence, 48 h; series mostly up to 57.5 µM
In short: as §3

[14] = test system: OV90; assay: as above; conditions: Gynecologic cancer cell panel viability, ATPlite luminescence, 48 h; series mostly up to 57.5 µM
In short: as §3

[15] = test system: SKOV3; assay: as above; conditions: Gynecologic cancer cell panel viability, ATPlite luminescence, 48 h; series mostly up to 57.5 µM
In short: as §3

[16] = test system: PA-1; assay: as above; conditions: Gynecologic cancer cell panel viability, ATPlite luminescence, 48 h; series mostly up to 57.5 µM
In short: as §3

COC(=O)c1ccc2c(c1)[nH]c1ncnc(NCCCN3CCCCC3)c12
inactive: max response [1] -8.38% | outcome [2] | max response [3] -20.2% | outcome [4] | outcome [5] | Potency [6] | Potency [7] | Potency [8] | Potency [9] | Potency [10] | Potency [11] | Potency [12] | Potency [13] | Potency [14] | Potency [15]

CC(=O)OCC(=O)[C@@]12O[C@@H]1C[C@H]1[C@@H]3CC=C4C[C@@H](O)CC[C@]4(C)[C@H]3CC[C@@]12C
inactive: max response [1] 1.57% | outcome [2] | outcome [3] | outcome [4] | outcome [5] | Potency [6] | Potency [7] | Potency [8] | Potency [9] | Potency [10] | Potency [11] | Potency [12] | Potency [13] | Potency [14] | Potency [16] | Potency [15]

CC(=O)NC[C@H]1CN(c2ccc(N3CCSCC3)c(F)c2)C(=O)O1
inactive: max response [1] 3.86% | outcome [2] | max response [3] -11.9% | outcome [4] | outcome [5] | Potency [6] | Potency [7] | Potency [8] | Potency [9] | Potency [10] | Potency [11] | Potency [12] | Potency [13] | Potency [14] | Potency [16] | Potency [15]

CC1=C2C[C@@]3(C)C(CCC[C@@H]3C)C(O)C2OC1=O (stereo not given in full)
inactive: max response [1] 2.27% | outcome [2] | max response [3] 5.15% | outcome [4] | outcome [5] | Potency [6] | Potency [7] | Potency [8] | Potency [9] | Potency [10] | Potency [11] | Potency [12] | Potency [13] | Potency [14] | Potency [16] | Potency [15]

CC1(C)C2CCC(CO[C@@H]3O[C@H](CO[C@@H]4OC[C@](O)(CO)[C@H]4O)[C@@H](O)[C@H](O)[C@H]3O)C1C2 (stereo not given in full)
inactive: max response [1] 1.81% | outcome [2] | outcome [3] | outcome [4] | outcome [5] inactive [at 17.4 µM] | Potency [6] | Potency [7] | Potency [8] | Potency [9] | Potency [10] | Potency [11] | Potency [12] | Potency [13] | Potency [14] | Potency [16] | Potency [15]

CCN(CC)C(=O)C(c1ccccc1)N1CCN(c2ccc(NC(=O)c3ccccc3-c3cccnc3)cc2F)CC1 (stereo not given)
inactive: max response [1] -1.45% | outcome [2] | outcome [3] | outcome [4] | outcome [5] | Potency [6] | Potency [7] | Potency [8] | Potency [9] | Potency [10] | Potency [11] | Potency [12] | Potency [13] | Potency [14] | Potency [16] | Potency [15]

C/C=C/C=C/C(=O)O[C@@H]1C=C2COC(=O)[C@]2(O)[C@@]2(C)CCCC(C)(C)[C@H]12
inactive: max response [1] -1.83% | outcome [2] | max response [3] 0.722% | outcome [4] | outcome [5] | Potency [6] | Potency [7] | Potency [8] | Potency [9] | Potency [10] | Potency [11] | Potency [12] | Potency [13] | Potency [14] | Potency [16] | Potency [15]

CC(=O)O[C@@H]1CC[C@@]2(C)C(CC[C@]3(C)C2[C@H](O)C=C2[C@H]4[C@@H](C)[C@H](C)CC[C@]4(C)CC[C@]23C)[C@@]1(C)C(=O)O (stereo not given in full)
inactive: max response [1] -13.3% | outcome [2] | outcome [3] | outcome [4] | outcome [5] inactive [at 17.4 µM] | Potency [6] | Potency [7] | Potency [8] | Potency [9] | Potency [10] | Potency [11] | Potency [12] | Potency [13] | Potency [14] | Potency [16] | Potency [15]

Cc1cc(NC(=O)NCCN2CCC(O)(Cc3ccccc3)CC2)c2ccccc2n1
inactive: max response [1] 2.34% | outcome [2] | max response [3] -1.93% | outcome [4] | outcome [5] | Potency [6] | Potency [7] | Potency [8] | Potency [9] | Potency [10] | Potency [11] | Potency [12] | Potency [13] | Potency [14] | Potency [16] | Potency [15]

CCOc1ccc(CCNC(=O)c2cc3sc(Cl)cc3n2C)cc1OCC
inactive: max response [1] -5.08% | outcome [2] | max response [3] -5.99% | outcome [4] | outcome [5] | Potency [6] | Potency [7] | Potency [8] | Potency [9] | Potency [10] | Potency [11] | Potency [12] | Potency [13] | Potency [14] | Potency [16] | Potency [15]

CN(C)CCOc1cc(NS(=O)(=O)c2c(Cl)cc(C(F)(F)F)cc2Cl)ccc1Cl
inactive: max response [1] 2.92% | outcome [2] | max response [3] -11% | outcome [4] | outcome [5] | Potency [6] | Potency [7] | Potency [8] | Potency [9] | Potency [10] | Potency [11] | Potency [12] | Potency [13] | Potency [14] | Potency [16] | Potency [15]

O=c1[nH]c2ccccc2n1CCN1CCN(c2cccc(C(F)(F)F)c2)CC1
inactive: outcome [1] | outcome [2] | max response [3] -13.2% | outcome [4] | outcome [5] | Potency [6] | Potency [7] | Potency [8] | Potency [9] | Potency [10] | Potency [11] | Potency [12] | Potency [13] | Potency [14] | Potency [16] | Potency [15]

COc1cc(F)c(C(C)C)cc1-c1ccc(C(F)(F)F)cc1CN1C(=O)OC(c2cc(C(F)(F)F)cc(C(F)(F)F)c2)C1C (stereo not given)
inactive: max response [1] 3.77% | outcome [2] | outcome [3] | outcome [4] | outcome [5] | Potency [6] | Potency [7] | Potency [8] | Potency [9] | Potency [10] | Potency [11] | Potency [12] | Potency [13] | Potency [14] | Potency [16]

O=S(=O)(N[C@H]1CCCC[C@@H]1N1CCOCC1)c1ccc(Cl)cc1
inactive: max response [1] -16% | outcome [2] | max response [3] 1.51% | outcome [4] | outcome [5] | Potency [6] | Potency [7] | Potency [8] | Potency [9] | Potency [10] | Potency [11] | Potency [12] | Potency [13] | Potency [16] | Potency [15]

C=C1CCC2C(C)(C(=O)O)CCCC2(C)C1CCC1=CCOC1=O (stereo not given)
inactive: outcome [1] | outcome [2] | max response [3] -6.84% | outcome [4] | outcome [5] | Potency [6] | Potency [7] | Potency [8] | Potency [9] | Potency [10] | Potency [11] | Potency [12] | Potency [13] | Potency [14] | Potency [16] | Potency [15]

O=C(NCC1CCN(Cc2cccc(Cl)c2)CC1)[C@@H]1CCCN(c2ncnc3c2nc2n3CCCC2)C1
inactive: max response [1] 4.3% | outcome [2] | max response [3] -6.02% | outcome [4] | outcome [5] | Potency [6] | Potency [7] | Potency [8] | Potency [9] | Potency [10] | Potency [11] | Potency [12] | Potency [13] | Potency [14] | Potency [16] | Potency [15]

C=CC(=O)N1CC(N2CCN(C(=O)CNc3cc(C4CC4)c(Cl)cc3O)CC2)C1
inactive: outcome [1] | outcome [2] | outcome [3] | outcome [4] | outcome [5] | Potency [6] | Potency [7] | Potency [8] | Potency [9] | Potency [10] | Potency [11] | Potency [12] | Potency [13] | Potency [14] | Potency [15]

CNCCC(c1cccs1)c1ccc(O)c2ccccc12 (stereo not given)
inactive: max response [1] 3.5% | outcome [2] | max response [3] 6.48% | outcome [4] | outcome [5] | Potency [6] | Potency [7] | Potency [8] | Potency [9] | Potency [10] | Potency [11] | Potency [12] | Potency [16]

CC(C)c1c(O)ccc2c1CC[C@H]1C(C)(C)CCC[C@]21C
inactive: outcome [1] | outcome [2] | max response [3] 7.3% | outcome [4] | outcome [5] | Potency [6] | Potency [7] | Potency [8] | Potency [9] | Potency [10] | Potency [11] | Potency [12] | Potency [13] | Potency [14] | Potency [16] | Potency [15]

CCOC(=O)N1CCC(N2CCC[C@@H](NC(=O)c3ccccc3C)C2)CC1
inactive: max response [1] -6.33% | outcome [2] | max response [3] 8.62% | outcome [4] | outcome [5] | Potency [6] | Potency [7] | Potency [8] | Potency [9] | Potency [10] | Potency [11] | Potency [12] | Potency [13] | Potency [14] | Potency [16] | Potency [15]

CC(C)(F)CC(NC(c1ccc(-c2ccc(S(C)(=O)=O)cc2)cc1)C(F)(F)F)C(=O)NC1(C#N)CC1 (stereo not given)
inactive: max response [1] -1.34% | outcome [2] | outcome [3] | outcome [4] | outcome [5] | Potency [6] | Potency [7] | Potency [8] | Potency [9] | Potency [10] | Potency [11] | Potency [12] | Potency [13] | Potency [14] | Potency [16]

O=C(Nc1ccccc1C(=O)Nc1ccc(CCO)cc1)c1ccc([N+](=O)[O-])cc1
inactive: max response [1] -0.113% | outcome [2] | outcome [3] | outcome [4] | outcome [5] | Potency [6] | Potency [7] | Potency [8] | Potency [9] | Potency [10] | Potency [11] | Potency [12] | Potency [13] | Potency [14] | Potency [16] | Potency [15]

CNCCCC1(c2ccccc2)OC(C)(C)c2ccccc21 (stereo not given)
inactive: max response [1] 3.46% | outcome [2] | max response [3] -1.28% | outcome [4] | outcome [5] | Potency [6] | Potency [7] | Potency [8] | Potency [9] | Potency [10] | Potency [11] | Potency [12] | Potency [13] | Potency [14] | Potency [16] | Potency [15]
